Bioassay records: PubChem, several laboratories
Sampled rows, rich in hits. Any-hit rate of the full collection: about 4.3%.
MITF TRPM1 HTS – increases MITF-driven TRPM1 promoter luciferase signal; SK-MEL-5 TRPM1-promoter luciferase, 24 h; % of positive control, neutral wells = 0; activation, % at 12.5 µM; 300,000 tested, 0.75% active; AID 588334;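 active = mean activation of at least 80% with every replicate also reaching 80%; inconclusive = mean reaches 80% but some replicate falls short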;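 note: 0% = neutral control wells and 100% = parthenolide positive control wells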
AF4-AF9 inh – blocks AF4 peptide binding to human AF9 | P42568 | AlphaScreen, biotin-AF4 peptide binding to FLAG-AF9 | inhibition, % at 10 µM | 350,000 tested, 0.47% active | AID 651704;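 active = every replicate reaching a set inhibition limit, whatever the replicate mean, cut at about 25% in these data; inconclusive = mean inhibition reaches that limit but some replicates miss it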;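 note: 0% = plate neutral control median and 100% = total signal loss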
esBAF inh – inhibitors of esBAF chromatin remodeling in mouse ES cells; Bmi1-luciferase knock-in reporter, 24 h; 100% = twice the neutral-well signal; 350,000 tested, 2% active; reporter increase, % at 12.5 µM; in the data active = activation above about 40%; inconclusive = no clear call, values can overlap the other calls;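 note: 0% = median of the plate's neutral control wells and 100% = double that signal; a rise in the Bmi1 reporter signal indicates esBAF inhibition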
SMARCA2 activ – SMARCA2 function activation, primary screen; 370,000 tested, 1% active; activation, % at 9.1 µM; MG213 cells, MMTV-luciferase reporter, dexamethasone, overnight; AID 652017; in the data active = activation above about 7.8%;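 note: 0% = vehicle wells and 100% = reference activator wells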
Wnt bcat act – activates Wnt/beta-catenin signaling in a reporter cell assay. 300,000 tested, 1.2% active. activation, % at 9.35 µM. activator, plate reader. AID 743398; in the data active = activation above about 30%, passing the limit was not always enough; inconclusive = no clear call, values can overlap the other calls;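 note: 0% = neutral control wells and 100% = positive control wells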
FGF22 binding – FGF22 (human) thermal shift binding; Q9HCT0; recombinant FGF22 thermal shift, SYPRO orange fluorescence; percent of sucrose octasulfate shift, DMSO zero; activity (Tm shift, normalised), % at 9.99 µM; 340,000 tested, 1.5% active; AID 651658;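 active = mean Tm shift, scaled 0 neutral to 100 positive control, at about 1.3% or above, every replicate too, limit read from the data; inconclusive = no clear call, values can overlap the other calls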
Target sequence (Q9HCT0 whole entry, looked up): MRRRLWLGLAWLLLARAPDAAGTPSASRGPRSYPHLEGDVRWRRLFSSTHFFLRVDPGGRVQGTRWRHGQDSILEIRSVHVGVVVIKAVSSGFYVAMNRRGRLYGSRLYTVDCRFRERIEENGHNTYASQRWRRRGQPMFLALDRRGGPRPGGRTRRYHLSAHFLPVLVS
* = called active by the depositor; ? = inconclusive; / = no result given.

SMILES	MITF TRPM1 HTS	AF4-AF9 inh	esBAF inh	SMARCA2 activ	Wnt bcat act	FGF22 binding
CCCN1[C@@H]2Cn3c(ccc(-c4ccccc4F)c3=O)[C@H]1[C@@H](C(=O)NCc1ccccn1)[C@@H]2CO	/	-3.9	/	/	/	/
O=C(C[C@@H]1C=C[C@@H](NC(=O)Nc2cc(F)ccc2F)[C@@H](CO)O1)NCCCN1CCOCC1	/	-2.9	0.2	/	/	0.3
O=C(Nc1ccccc1F)c1ccc2sc([C@@H]3O[C@H](CO)[C@H](O)[C@H](O)[C@H]3O)nc2c1	/	-2.6	27.9	1.0	18.2	0.1
COc1ccc(CCNC(=O)[C@@]2(Sc3ccc(C)cc3)CC(=O)N(C(C)C)[C@@H]2c2ccc(CO)cc2I)cc1	/	-11.7	/	/	/	1.3*
COc1ccc(C(=O)Nc2ccc(C(=O)NCCc3ccccc3)cc2)cc1	13.5	-1.1	/	-1.1	-2.8	44.1*
CCOCCOC(=O)C(C)Oc1ccc(Oc2ncc(Cl)cc2Cl)cc1 (stereo unspecified)	-9.3	-7.0	/	-1.2	-0.9	-0.1
O=C(COc1ccccc1)Nc1nc2ccccc2[nH]1	50.5	/	49.1*	7.8*	?	/
CCCc1nc2ccc(C)cn2c1Cc1cccc(Cl)c1	/	-1.6	44.7*	-1.3	1.9	-0.1
CC(C)[C@H](NC(N)=O)C(=O)Nc1ccc(Oc2ccccc2)cc1	9.2	-0.8	-4.8	-1.4	-0.7	43.3*
C[C@H](CO)N1C[C@H](C)[C@@H](CN(C)S(=O)(=O)c2cn(C)cn2)Oc2c(cccc2N(C)C)C1=O	/	-1.4	-2.3	/	/	0.1
CC(C)Oc1ccc2c(=O)c(-c3ccccc3)coc2c1	78.1	-1.7	35.0	0.0	55.7*	0.0
COc1ccccc1N=c1sc2ccccc2n1C	7.5	/	11.8	-1.2	1.4	/
CCc1ccc(N2Cc3ccccc3C2)cc1	85.5*	5.3	/	5.5	2.4	0.0
Cn1nnnc1SCC(=O)NNC(=O)c1ccc(F)cc1	-12.1	-1.1	-0.3	-0.8	0.7	41.9
Cc1ccc2nc(-c3ccc(NS(=O)(=O)c4c(C)n(C)c(=O)n(C)c4=O)cc3)sc2c1	?	5.5	/	6.0	47.8*	-0.2
O=C(c1ccco1)N1N=C(c2ccc(Cl)cc2)CC1(O)C(F)(F)F (stereo unspecified)	14.0	0.3	-13.9	-3.6	1.4	43.0*
C[C@@H]1CN([C@H](C)CO)C(=O)Cc2cc(NC(=O)Cn3cnnn3)ccc2O[C@H]1CN(C)S(=O)(=O)c1ccccc1	/	-2.6	-3.0	/	/	-0.6
COc1ccc(C(=O)N2CCC(NC(=O)C(Cc3ccccc3OC)NC(C)=O)CC2)cc1 (stereo unspecified)	-10.8	-3.6	0.4	-1.4	-1.7	-0.3
CN(C)c1ccc(C=Cc2ccnc3ccccc23)cc1N	/	14.7	-10.5	-4.8	38.6*	0.0
O=C(O)CN1C(=O)CSC1=S	?	-1.0	-4.7	-1.8	3.6	-0.3
c1ccc(-c2cc(-c3cc(-c4ccccc4)on3)no2)cc1	/	1.1	/	-1.3	-3.2	43.2*
COc1nc(Nc2ccc(C(C)C)cc2)nc(OC)n1	51.1	/	57.7*	3.5	/	/
Cc1cc(C)c2c(N)c(C(=O)N/N=C/c3ccccc3)sc2n1	/	-0.6	45.8*	3.4	46.9*	-0.2
CC(C)NC(=O)N(C)C[C@H]1OCCCC[C@@H](C)Oc2ccc(NS(=O)(=O)c3ccc(Cl)cc3)cc2C(=O)N([C@@H](C)CO)C[C@@H]1C	/	-1.7	3.1	/	/	-0.2
O=C(C[C@H]1CC[C@@H](NC(=O)c2ccncc2)[C@H](CO)O1)Nc1ccccc1	/	-1.6	-4.1	/	/	0.1
SMILES	MITF TRPM1 HTS	AF4-AF9 inh	esBAF inh	SMARCA2 activ	Wnt bcat act	FGF22 binding
CC(=O)c1ccc(Nc2nc(C)cc(C)n2)cc1	66.3	-3.0	50.1*	7.2	21.8	-0.1
CN=c1nc(-c2ccccc2)n(-c2ccccc2)s1	-7.3	10.1	54.7*	0.6	0.7	-0.4
CC(=O)c1ccc(N(CC(=O)Nc2cc(C)on2)S(=O)(=O)c2ccc(C)cc2)cc1	-2.4	-7.3	3.6	-2.7	-3.8	43.1*
Cc1cc(NC(=O)c2cccc(F)c2)ncc1NC(=O)c1ccco1	70.3	/	0.2	2.3	36.5*	/
CN(C)/C=C(\C#N)C(=O)Nc1ccc(F)c(Cl)c1	/	-0.7	/	1.9	36.5*	-0.1
Cn1c(=NN=Cc2ccccc2OCCO)sc2ccccc21	/	2.2	56.5*	4.5	43.3*	-0.3
O=C(Oc1cccc(/C=N/NC(=O)c2ccccn2)c1)c1ccc([N+](=O)[O-])cc1	38.4	-15.8	-35.5	1.4	33.7*	-0.1
N#C/C(=N\Nc1cccc(F)c1)C(=O)C1CC1	/	1.2	/	-3.0	9.5	0.2
O=c1[nH]c(Cc2cccs2)nc2scc(-c3ccc(Cl)cc3)c12	94.2*	1.4	72.2*	-3.4	20.4	0.0
CC1(C)CC(=O)C=C(c2ccc(OC(F)(F)F)cc2)C1	22.0	-4.8	-3.6	-0.9	-4.3	0.0
COc1ccc(NC(=O)c2cc3sccc3n2Cc2ccc(F)cc2)cc1OC	54.8	/	65.1*	3.9	17.4	/
COc1ccc(-c2csc(C(O)c3cccnc3)n2)cn1 (stereo unspecified)	/	2.0	10.8	-0.3	-0.9	-0.1
CCCc1cn(CC[C@@H]2CC[C@@H](NC(=O)C3CC3)[C@@H](CO)O2)nn1	/	-3.4	-1.5	/	/	0.0
O=C(C[C@@H]1C[C@@H]2c3cc(NC(=O)NC4CCCCC4)ccc3O[C@@H]2[C@H](CO)O1)NCc1ccccc1	/	-1.8	-2.4	/	/	-0.3
Cc1ccc2nc(-c3cccc(Br)c3)c(Cc3cccc(Cl)c3)n2c1	/	-1.3	?	2.4	35.8*	-0.1
COc1ccc(OC)c(CC(=O)Nc2ccc3c(c2)CCC3)c1	2.3	?	-6.8	-1.8	-0.3	-0.5
Clc1ccc(OCc2cc(-c3ccccc3)no2)c(Cl)c1	10.2	/	-51.4	7.5	/	/
C[C@H](CO)N1C[C@H](C)[C@H](CN(C)C(=O)CCCN(C)C)OCCCC[C@H](C)Oc2ccc(NC(=O)Nc3ccc(C(F)(F)F)cc3)cc2C1=O	/	/	1.7	/	/	-0.3
O=C(Nc1ccccc1F)N[C@H]1CC[C@@H](CCNC(=O)C2CCCC2)O[C@@H]1CO	/	-1.3	-4.9	/	/	0.1
Cc1cc(Cl)n2c(nc3ccccc32)c1C#N	-80.7	-0.3	/	5.5	5.3	0.1
Cc1cccc(Nc2nc(-c3ccc(O)cc3O)cs2)n1	/	-2.7	44.9*	5.0	18.6	0.0
N#C/C(=C\c1ccc[nH]1)C(=O)Nc1ccccc1F	19.1	0.0	71.5*	1.9	32.6*	0.9
COCC#Cc1ccc2c(c1)O[C@@H](CN(C)CC1CCOCC1)[C@H](C)CN([C@@H](C)CO)S2(=O)=O	/	-2.9	-5.4	/	/	-0.2
Cc1ccc2nc(-c3ccc(NC(=O)CN4C(=O)c5ccccc5C4=O)cc3)sc2c1	69.9	/	/	16.4*	?	/
c1ccc2c(c1)CCc1c(-c3ccncc3)n[nH]c1-2	-13.9	-3.2	33.0	0.6	44.1*	-0.1
CCOC(=O)Cc1cc(=O)n2[nH]c(-c3ccccc3)c(-c3ccccc3)c2n1	-6.1	-7.3	-3.1	-5.8	/	43.3*
